Experimental data taken from PubChem BioAssay AID1942 (Johns Hopkins Ion Channel Center, 2009).
Out of some 2,400 compounds screened, about 580 (24%) were called active.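 How the source made its calls: active means activity change at or above the mean plus 3 SD of buffer wells without dofetilide, per plate; inactive means the rest.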 A selection follows.

Biological target: Potassium voltage-gated channel subfamily KQT member 2 (Rattus norvegicus) (UniProt O88943)
Test: rat KCNQ2 channel activation by compounds alone, confirmation, counter-screen for hERG block protector project, cell-based, CHO, FluxOR thallium flux (AID 1942);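 further: normalized value minus buffer-control mean plus three SD of buffer wells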
Settings: CHO-KCNQ2 cells, FluxOR thallium flux fluorescence; at 10 µM; active compounds read high

Chain of Potassium voltage-gated channel subfamily KQT member 2 (Rattus norvegicus) (O88943 whole entry, looked up): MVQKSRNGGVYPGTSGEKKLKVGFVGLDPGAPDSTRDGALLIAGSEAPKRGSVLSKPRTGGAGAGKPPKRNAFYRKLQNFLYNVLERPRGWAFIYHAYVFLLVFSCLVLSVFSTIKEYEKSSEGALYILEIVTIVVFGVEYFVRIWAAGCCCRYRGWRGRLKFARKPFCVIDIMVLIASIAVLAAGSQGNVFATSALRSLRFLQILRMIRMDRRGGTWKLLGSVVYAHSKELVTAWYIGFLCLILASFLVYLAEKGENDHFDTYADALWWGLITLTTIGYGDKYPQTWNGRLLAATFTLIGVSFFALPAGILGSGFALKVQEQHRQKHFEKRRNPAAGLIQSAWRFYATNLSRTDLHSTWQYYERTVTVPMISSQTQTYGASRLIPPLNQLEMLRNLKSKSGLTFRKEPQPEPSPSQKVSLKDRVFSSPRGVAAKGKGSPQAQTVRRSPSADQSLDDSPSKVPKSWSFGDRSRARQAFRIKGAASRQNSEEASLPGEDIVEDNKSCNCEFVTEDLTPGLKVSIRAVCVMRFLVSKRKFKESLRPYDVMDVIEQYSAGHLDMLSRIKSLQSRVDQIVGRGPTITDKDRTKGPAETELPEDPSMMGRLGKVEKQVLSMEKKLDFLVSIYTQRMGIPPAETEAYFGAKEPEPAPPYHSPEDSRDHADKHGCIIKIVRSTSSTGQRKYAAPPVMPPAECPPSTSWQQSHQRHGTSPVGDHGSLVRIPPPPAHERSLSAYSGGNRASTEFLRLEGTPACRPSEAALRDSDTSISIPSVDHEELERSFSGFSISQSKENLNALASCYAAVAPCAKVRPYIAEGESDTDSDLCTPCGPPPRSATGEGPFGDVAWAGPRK

Row | SMILES | activity change, less the hit threshold
1 | Cc1ccccc1NC1=NC(=S)N(c2ccccc2)C12CCCCC2 | 11.4% (active)
2 | O=C1C(c2ccccc2)C(c2ccccc2)NC(c2ccccc2)C1c1ccccc1 (configuration not stated) | -17.9% (inactive)
3 | CCOC(=O)Cc1nc2ccccc2o1 | -2.9% (inactive)
4 | CN(CCc1ccccn1)C(=O)CCC1CCCN(C(=O)c2ccsc2)C1 (configuration not stated) | -13.1% (inactive)
5 | O=c1[nH]c(N2CCN(c3ccccc3)CC2)nc2c1CCCC2 | -11.1% (inactive)
6 | O=C1C(=O)N(CCN2CCOCC2)C(c2cccnc2)/C1=C(/O)c1ccc(Cl)cc1 (configuration not stated) | -17.6% (inactive)
7 | CCOc1ccc(-c2c(=O)n(O)c3ccccc3[n+]2[O-])cc1 | 52% (active)
8 | Cc1cc(C(=O)CCC(=O)NC(C)c2ccc(S(N)(=O)=O)cc2)c(C)s1 (configuration not stated) | -10% (inactive)
9 | CCCCOC(=O)Nc1nnc(C(C)C)s1 | -15.9% (inactive)
10 | O=C(O)CCSc1ncnc2sc(-c3ccccc3)cc12 | 22.1% (active)
11 | CC(C)CC1C(C#N)=C(N)Oc2n[nH]c(-c3cccs3)c21 (configuration not stated) | -12.4% (inactive)
12 | CCCN(CC1CC1)C(=S)Nc1ccccc1F | -17.8% (inactive)
13 | O=C1NC(=S)SC1=C1CCCCCC1 | 58.8% (active)
14 | COC(=O)Cc1[nH]n(-c2nc3ccccc3s2)c(=O)c1C(C)=Nc1ccc(C)cc1 | -15.8% (inactive)
15 | Cc1ccc(-c2csc3nc[nH]c(=S)c23)cc1 | 41% (active)
16 | Cc1c(Cl)cccc1NC(=S)N=Nc1c(O)n(CN2CCOCC2)c2ccccc12 | 4.9% (active)
17 | Cc1ccc(C)c(NC(=O)C2C3CCCC2C3c2ccccc2)c1 (configuration not stated) | -4.2% (inactive)
18 | CS(=O)(=O)N(Cc1ccccc1)c1ccc(C(=O)Nc2ccc(C(N)=O)cc2)cc1 | -23.7% (inactive)
19 | Cc1cc(C)c(S(=O)(=O)Nc2cccc(-n3cnnn3)c2)c(C)c1 | -20.5% (inactive)
20 | Cc1ccc(N=Cc2cc(Br)cc(Cl)c2O)cc1 | 5.8% (active)
21 | Cn1cc([N+](=O)[O-])c(C(=O)N/N=C\c2c[nH]c3ccccc23)n1 | -15.5% (inactive)
22 | CCCOc1ccc(C(=O)NNC(=S)NC(=O)c2ccco2)cc1 | -27.6% (inactive)
23 | O=C(OCC(=O)N1CCOCC1)c1ccc(Cl)cc1[N+](=O)[O-] | -13.6% (inactive)
24 | O=C(CN1CCN(Cc2ccccc2)CC1)NCc1ccccc1Cl | -10.1% (inactive)
25 | O=[N+]([O-])c1cc(Cl)cc(/C=N/NC(=S)Nc2ccc(S(=O)(=O)N3CCOCC3)cc2)c1O | 29.8% (active)

Row | SMILES | activity change, less the hit threshold
26 | Clc1ccc(Nc2ccc(Cl)nn2)cc1 | 7.4% (active)
27 | Cc1ccc(-c2onc3ccc(Cl)cc23)cc1 | -16.5% (inactive)
28 | Cc1ccc(-n2c(C)cc(C(=O)CN3CCOCC3)c2C)cc1 | -12.8% (inactive)
29 | O=C1NCCN1Cc1ccccc1F | -11.9% (inactive)
30 | CC(C)(C)c1ccc(Cn2nc(CC(=O)O)c3ccccc3c2=O)cc1 | -4.4% (inactive)
31 | CC(C)NC(=O)Nc1n[nH]c(Nc2ccc(Cl)cc2)n1 | 13.2% (active)
32 | CC(=O)c1c(C)nc(C)nc1NC(=O)C(C)C | -17.2% (inactive)
33 | O=C(O)c1ccc2c(c1)C(=O)N(c1cc([N+](=O)[O-])ccn1)C2=O | -1.1% (inactive)
34 | CCC[C@H]1COCCS(=O)(=O)N1Cc1ccc(Br)cc1 | -9.4% (inactive)
35 | S=c1nc(C2CC2)[nH]c2ccccc12 | 35.2% (active)
36 | O=C(O)c1ccc(CNC(=O)C23CC4CC(CC(C4)C2)C3)cc1 | -18.2% (inactive)
37 | CCCCc1c(O)nc(SCC(=O)N2CCOCC2)[nH]c1=O | -9.9% (inactive)
38 | O=C(CSc1ccccc1)N1CCN(S(=O)(=O)c2cccs2)CC1 | -6.8% (inactive)
39 | CCOC(=O)c1cnn(-c2nc(SC)nc3sc4c(c23)CCCC4)c1N | -23.6% (inactive)
40 | Cc1ccccc1Cn1nc(C)c(NC(=O)c2ccccc2)c1C | 51.6% (active)
41 | O=C(/C=C/Nc1ccc(F)c(F)c1)c1cccs1 | -17.4% (inactive)
42 | CCc1ccc(/C=N/NC(=O)c2nnn(-c3nonc3N)c2C(C)C)cc1 | -25.3% (inactive)
43 | CCc1nc(C)ccc1OCC(=O)N1CCc2c([nH]c3ccccc23)C1c1ccccn1 (configuration not stated) | -18.2% (inactive)
44 | Nc1nonc1-n1nnc(C(=O)N/N=C/c2cccc(Cl)c2Cl)c1CN1CCCC1 | -9.3% (inactive)
45 | Cc1ccc(C)c(Cn2c(O)c(N=NC(=S)Nc3ccccc3F)c3ccccc32)c1 | -11.3% (inactive)
46 | O=C1C(=Cc2cccn2-c2ccc(O)cc2)C(=O)c2ccccc21 | -25.6% (inactive)
47 | Cc1sc2nc(CN3CCOCC3)[nH]c(=S)c2c1C | 93.4% (active)
48 | O=C(CN1CCCCCC1)Nc1ccc(Oc2ccccc2)cc1 | -20.3% (inactive)
49 | C/C(CCC12CC3CC(CC(C3)C1)C2)=N\NC(N)=S | -17.2% (inactive)
50 | Cc1ccc(NC(=O)CCC(=O)OCC(F)(F)C(F)F)cc1 | -23% (inactive)

Row | SMILES | activity change, less the hit threshold
51 | O=C(COC(=O)/C=C/c1ccc2c(c1)OCO2)NC1CC1 | -11.4% (inactive)
52 | Cc1ccc(NC(=S)NC(=O)c2ccc(-c3ccccc3)cc2)cc1 | -11% (inactive)
53 | COc1cccc(/C=N/Nc2nc3ccccc3[nH]2)c1O | -3.2% (inactive)
54 | CCOC(=O)c1sc2ncnc(NCc3ccco3)c2c1C | 51.8% (active)
55 | CCC1(C)Cc2c(sc3[nH]c(=S)n(Cc4ccccc4)c(=O)c23)CO1 (configuration not stated) | 48.6% (active)
56 | Cc1ccc(O)c(C(=O)CC(=O)c2ccc(Cl)cc2)c1 | -16.6% (inactive)
57 | S=c1[nH]c(-c2cccs2)cn1-c1ccccc1 | -6.4% (inactive)
58 | O=C1OC(/C=C/c2ccccc2)=NC/1=C/c1ccco1 | -29% (inactive)
59 | O=C(NC(=S)Nc1ccccc1Cl)c1ccco1 | 10.4% (active)
60 | C=CCN(CC=C)C(=S)NC(=O)c1ccc(OC)c(Br)c1 | 46% (active)
61 | O=C(NC(=S)N(CC1CCC1)CC1CCCO1)c1cccc([N+](=O)[O-])c1 (configuration not stated) | 39.6% (active)
62 | COc1ccc(Cl)cc1C(=O)NNC(=S)NC(=O)/C=C/c1ccco1 | -17% (inactive)
63 | Cc1nc(NC(=S)NC(=O)COc2ccc(Cl)cc2)ccc1Br | -19.1% (inactive)
64 | Cc1[nH]c(=O)[nH]c(=O)c1S(=O)(=O)N1CCC(C(=O)NC(C)c2ccccc2)CC1 (configuration not stated) | -19.6% (inactive)
65 | CCOc1cc(N2CCOCC2)c(OCC)cc1NC(=O)CCC1CCCC1 | 75.8% (active)
66 | CC1(OC(=O)C2CCCC2)C(=O)C=C2C=C(c3ccc(C#N)cc3)OC=C2C1=O (configuration not stated) | -18.1% (inactive)
67 | COCCn1c(=S)[nH]c2sc3c(c2c1=O)CCCC3 | 31.9% (active)
68 | O=C(NCC1CCS(=O)(=O)C1)Oc1ccccc1 (configuration not stated) | -12.4% (inactive)
69 | O=C(Nc1nc2c(F)cc(F)cc2s1)C1COc2ccccc2O1 (configuration not stated) | -25.7% (inactive)
70 | C=CCn1c(N2CCCCCC2)nc2c1c(=O)n(C)c(=O)n2C | -13.9% (inactive)
71 | Cc1[nH]c(=S)c(C#N)c(C)c1Cc1ccc(Cl)cc1Cl | -7.1% (inactive)
72 | CC(=O)N1CCCc2cc(S(=O)(=O)NCc3ccc(C)cc3)ccc21 | -9.9% (inactive)
73 | N#Cc1c(NC(=O)c2cc(-n3cnnc3)ccc2Cl)sc2c1CCCC2 | -10.6% (inactive)
74 | CCOC(=O)c1c(C)[nH]c(=S)c(C#N)c1-c1ccc(Cl)cc1 | 5.2% (active)
75 | CNC(=O)c1c(O)c2cccc3c2n(c1=O)CC3 | -22.2% (inactive)

Row | SMILES | activity change, less the hit threshold
76 | Cc1ccc(C(C)C)cc1OCCn1cncn1 | -20.3% (inactive)
77 | N#Cc1ccc(-c2nc3cc(Cl)ccc3c(=O)n2O)cc1 | 1.6% (active)
78 | Cn1nnnc1SCC(=O)NC1CCCc2ccccc21 (configuration not stated) | -30.8% (inactive)
79 | Cc1ccc(CNC(=O)CN2C(C)CCCC2C)cc1 (configuration not stated) | -17% (inactive)
80 | O=C(NC(=S)Nc1nc2c(s1)CSc1ccccc1-2)c1ccccc1 | -2.4% (inactive)
81 | COc1ccc(S(=O)(=O)c2snnc2C)cc1 | -14.8% (inactive)
82 | COc1ccc(NC(=O)CC23CC4CC(CC(C4)C2)C3)cn1 | 44.4% (active)
83 | CCOC(=O)C(C)Sc1nc2c(c(-c3cccs3)c1C#N)CCC2 (configuration not stated) | -15.1% (inactive)
84 | O=C(OCc1ccc([N+](=O)[O-])cc1)c1cc2ccccc2oc1=O | -21.1% (inactive)
85 | Cc1cccc(C)c1NC(=O)Cn1cnc2c(=O)n(C)c(=O)n(C)c21 | -15.2% (inactive)
86 | Clc1ccc(Nc2nc3cccnc3s2)cc1 | -20.7% (inactive)
87 | CCC1(c2ccccc2)NC(=S)N(c2ccc(C)cc2)N1 (configuration not stated) | 102% (active)
88 | COc1ccc(Cl)cc1C(=O)Nc1cccnc1Cl | -15.9% (inactive)
89 | c1ccc(-c2ccc(-c3ccncn3)cc2)cc1 | -16.2% (inactive)
90 | CCOC(=O)CP(=O)(c1ccccc1)c1ccccc1 | -20% (inactive)
91 | CCOC(=O)c1c(/N=C/C2=C(O)CCCC2=O)sc2c1CCCC2 | -20.8% (inactive)
92 | Cc1ccc(C(=O)COC(=O)C2CCC2)cc1 | 2.2% (active)
93 | Cc1ccc(-c2nc3c(Cl)cc(Cl)cc3c(=O)n2O)cc1 | 142% (active)
94 | O=C(NC(=S)Nc1cccc(Cl)c1N1CCOCC1)c1cccs1 | -17% (inactive)
95 | COc1ccc(/C=C/C(=O)Nc2ccccc2C(=O)O)cc1 | -2.2% (inactive)
96 | Cc1ccc(/C=C/C(=O)c2ccccc(=O)c2O)c(C)c1 | 40.1% (active)
97 | COc1ccccc1-n1cnc2cc(NS(=O)(=O)c3ccc(Br)cc3)ccc21 | -25.5% (inactive)
